In ChEMBL document CHEMBL1961873, “Compounds: GSK PKIS; Assays: Nanosyn kinase panel” (2012):

Key:
[1] = biological target: Serine/threonine-protein kinase MRCK alpha (Homo sapiens) (UniProt Q5VT25); conditions: at 0.1 µM
[2] = biological target: Serine/threonine-protein kinase MRCK alpha (Homo sapiens) (UniProt Q5VT25); conditions: at 1 µM
[3] = biological target: Serine/threonine-protein kinase MRCK beta (Homo sapiens) (UniProt Q9Y5S2); conditions: at 0.1 µM
[4] = biological target: Serine/threonine-protein kinase MRCK beta (Homo sapiens) (UniProt Q9Y5S2); conditions: at 1 µM
[5] = biological target: Ribosomal protein S6 kinase alpha-5 (Homo sapiens) (UniProt O75582); conditions: at 0.1 µM
Sequence of Ribosomal protein S6 kinase alpha-5 (Homo sapiens) (O75582 whole entry, looked up): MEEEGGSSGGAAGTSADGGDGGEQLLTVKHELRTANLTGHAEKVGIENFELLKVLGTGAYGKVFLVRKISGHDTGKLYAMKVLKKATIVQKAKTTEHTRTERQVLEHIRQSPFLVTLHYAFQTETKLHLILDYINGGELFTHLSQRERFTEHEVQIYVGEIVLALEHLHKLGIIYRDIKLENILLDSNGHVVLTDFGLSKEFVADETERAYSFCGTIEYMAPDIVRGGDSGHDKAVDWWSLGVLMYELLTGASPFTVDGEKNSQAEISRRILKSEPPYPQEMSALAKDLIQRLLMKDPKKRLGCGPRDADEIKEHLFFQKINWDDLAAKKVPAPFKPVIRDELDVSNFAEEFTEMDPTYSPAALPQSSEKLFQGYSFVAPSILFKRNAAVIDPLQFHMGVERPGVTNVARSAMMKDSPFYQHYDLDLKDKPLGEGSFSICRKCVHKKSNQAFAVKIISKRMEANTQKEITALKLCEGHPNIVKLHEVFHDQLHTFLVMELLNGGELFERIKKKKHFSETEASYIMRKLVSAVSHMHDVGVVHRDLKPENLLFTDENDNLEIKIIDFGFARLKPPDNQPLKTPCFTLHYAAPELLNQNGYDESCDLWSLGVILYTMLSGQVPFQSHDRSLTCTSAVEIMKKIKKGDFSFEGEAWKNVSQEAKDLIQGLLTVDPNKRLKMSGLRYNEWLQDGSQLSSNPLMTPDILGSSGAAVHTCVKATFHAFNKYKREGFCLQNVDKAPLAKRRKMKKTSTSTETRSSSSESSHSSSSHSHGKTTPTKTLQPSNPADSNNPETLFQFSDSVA

[6] = biological target: Ribosomal protein S6 kinase alpha-5 (Homo sapiens) (UniProt O75582); conditions: at 1 µM
[7] = biological target: Ribosomal protein S6 kinase alpha-4 (Homo sapiens) (UniProt O75676); conditions: at 0.1 µM
Sequence of Ribosomal protein S6 kinase alpha-4 (Homo sapiens) (O75676 whole entry, looked up): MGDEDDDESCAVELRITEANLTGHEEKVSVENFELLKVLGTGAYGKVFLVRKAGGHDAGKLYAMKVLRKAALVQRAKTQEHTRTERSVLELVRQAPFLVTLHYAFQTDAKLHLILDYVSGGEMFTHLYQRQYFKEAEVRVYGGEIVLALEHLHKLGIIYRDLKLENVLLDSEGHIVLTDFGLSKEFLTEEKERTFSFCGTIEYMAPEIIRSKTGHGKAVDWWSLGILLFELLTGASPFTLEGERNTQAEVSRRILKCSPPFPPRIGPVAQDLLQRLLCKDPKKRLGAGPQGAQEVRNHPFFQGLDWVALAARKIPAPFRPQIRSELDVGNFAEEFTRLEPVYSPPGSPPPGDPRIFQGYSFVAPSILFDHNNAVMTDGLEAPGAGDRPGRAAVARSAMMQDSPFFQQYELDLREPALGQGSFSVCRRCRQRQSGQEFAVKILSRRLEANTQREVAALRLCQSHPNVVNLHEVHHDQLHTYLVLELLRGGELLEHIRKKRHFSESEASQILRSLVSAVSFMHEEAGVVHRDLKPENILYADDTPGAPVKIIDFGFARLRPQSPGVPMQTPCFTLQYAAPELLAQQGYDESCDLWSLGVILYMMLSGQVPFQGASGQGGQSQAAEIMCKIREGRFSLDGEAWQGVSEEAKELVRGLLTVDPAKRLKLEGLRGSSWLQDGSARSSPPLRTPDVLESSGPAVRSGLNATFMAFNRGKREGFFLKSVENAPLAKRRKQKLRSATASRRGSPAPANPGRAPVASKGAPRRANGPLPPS

[8] = biological target: Ribosomal protein S6 kinase alpha-4 (Homo sapiens) (UniProt O75676); conditions: at 1 µM
[9] = biological target: Ribosomal protein S6 kinase beta-1 (Homo sapiens) (UniProt P23443); conditions: at 0.1 µM
[10] = biological target: Ribosomal protein S6 kinase beta-1 (Homo sapiens) (UniProt P23443); conditions: at 1 µM

Sequence of Serine/threonine-protein kinase MRCK beta (Homo sapiens) (Q9Y5S2 whole entry): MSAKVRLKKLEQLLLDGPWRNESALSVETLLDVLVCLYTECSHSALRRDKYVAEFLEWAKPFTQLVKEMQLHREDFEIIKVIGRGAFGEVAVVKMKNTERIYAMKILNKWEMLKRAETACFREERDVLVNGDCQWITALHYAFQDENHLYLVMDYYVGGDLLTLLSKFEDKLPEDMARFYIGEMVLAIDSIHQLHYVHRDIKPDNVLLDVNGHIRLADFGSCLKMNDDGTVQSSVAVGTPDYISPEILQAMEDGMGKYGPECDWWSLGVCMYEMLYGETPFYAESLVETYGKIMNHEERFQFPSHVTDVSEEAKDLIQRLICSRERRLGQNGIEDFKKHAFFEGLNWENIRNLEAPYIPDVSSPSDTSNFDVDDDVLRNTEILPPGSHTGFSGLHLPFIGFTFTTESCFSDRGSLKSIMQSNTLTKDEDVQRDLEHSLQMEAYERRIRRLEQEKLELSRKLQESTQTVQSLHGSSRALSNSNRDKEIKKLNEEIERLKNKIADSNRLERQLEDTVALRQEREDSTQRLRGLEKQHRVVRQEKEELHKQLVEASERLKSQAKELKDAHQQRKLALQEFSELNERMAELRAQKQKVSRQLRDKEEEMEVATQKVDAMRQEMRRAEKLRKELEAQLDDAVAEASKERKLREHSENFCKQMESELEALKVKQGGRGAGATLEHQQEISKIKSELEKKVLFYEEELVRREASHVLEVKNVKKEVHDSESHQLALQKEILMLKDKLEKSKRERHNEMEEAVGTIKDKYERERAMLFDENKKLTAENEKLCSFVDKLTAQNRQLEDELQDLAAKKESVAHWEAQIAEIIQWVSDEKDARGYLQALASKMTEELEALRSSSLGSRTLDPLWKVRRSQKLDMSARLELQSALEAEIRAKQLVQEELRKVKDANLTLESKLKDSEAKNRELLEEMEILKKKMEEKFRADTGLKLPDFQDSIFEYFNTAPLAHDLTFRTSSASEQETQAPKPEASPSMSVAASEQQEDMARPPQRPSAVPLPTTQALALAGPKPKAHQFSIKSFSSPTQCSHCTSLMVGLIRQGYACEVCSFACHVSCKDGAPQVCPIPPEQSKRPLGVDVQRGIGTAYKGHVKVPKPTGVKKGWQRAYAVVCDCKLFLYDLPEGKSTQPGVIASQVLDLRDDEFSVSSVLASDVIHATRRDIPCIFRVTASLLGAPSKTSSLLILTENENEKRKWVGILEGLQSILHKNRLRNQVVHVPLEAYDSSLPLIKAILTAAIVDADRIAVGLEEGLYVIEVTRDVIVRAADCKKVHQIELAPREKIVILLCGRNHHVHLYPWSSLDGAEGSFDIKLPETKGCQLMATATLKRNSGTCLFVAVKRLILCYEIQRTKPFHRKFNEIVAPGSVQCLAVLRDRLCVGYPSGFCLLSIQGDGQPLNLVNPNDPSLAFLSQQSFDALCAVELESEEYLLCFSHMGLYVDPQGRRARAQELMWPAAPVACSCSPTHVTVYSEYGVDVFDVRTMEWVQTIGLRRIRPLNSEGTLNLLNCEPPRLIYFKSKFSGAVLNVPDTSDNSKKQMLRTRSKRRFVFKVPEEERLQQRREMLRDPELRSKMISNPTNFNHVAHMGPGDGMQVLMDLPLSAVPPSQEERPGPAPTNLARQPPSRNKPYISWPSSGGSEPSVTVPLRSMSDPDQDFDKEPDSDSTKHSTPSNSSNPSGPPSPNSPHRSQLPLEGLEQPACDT
Sequence of Serine/threonine-protein kinase MRCK alpha (Homo sapiens) (Q5VT25 whole entry): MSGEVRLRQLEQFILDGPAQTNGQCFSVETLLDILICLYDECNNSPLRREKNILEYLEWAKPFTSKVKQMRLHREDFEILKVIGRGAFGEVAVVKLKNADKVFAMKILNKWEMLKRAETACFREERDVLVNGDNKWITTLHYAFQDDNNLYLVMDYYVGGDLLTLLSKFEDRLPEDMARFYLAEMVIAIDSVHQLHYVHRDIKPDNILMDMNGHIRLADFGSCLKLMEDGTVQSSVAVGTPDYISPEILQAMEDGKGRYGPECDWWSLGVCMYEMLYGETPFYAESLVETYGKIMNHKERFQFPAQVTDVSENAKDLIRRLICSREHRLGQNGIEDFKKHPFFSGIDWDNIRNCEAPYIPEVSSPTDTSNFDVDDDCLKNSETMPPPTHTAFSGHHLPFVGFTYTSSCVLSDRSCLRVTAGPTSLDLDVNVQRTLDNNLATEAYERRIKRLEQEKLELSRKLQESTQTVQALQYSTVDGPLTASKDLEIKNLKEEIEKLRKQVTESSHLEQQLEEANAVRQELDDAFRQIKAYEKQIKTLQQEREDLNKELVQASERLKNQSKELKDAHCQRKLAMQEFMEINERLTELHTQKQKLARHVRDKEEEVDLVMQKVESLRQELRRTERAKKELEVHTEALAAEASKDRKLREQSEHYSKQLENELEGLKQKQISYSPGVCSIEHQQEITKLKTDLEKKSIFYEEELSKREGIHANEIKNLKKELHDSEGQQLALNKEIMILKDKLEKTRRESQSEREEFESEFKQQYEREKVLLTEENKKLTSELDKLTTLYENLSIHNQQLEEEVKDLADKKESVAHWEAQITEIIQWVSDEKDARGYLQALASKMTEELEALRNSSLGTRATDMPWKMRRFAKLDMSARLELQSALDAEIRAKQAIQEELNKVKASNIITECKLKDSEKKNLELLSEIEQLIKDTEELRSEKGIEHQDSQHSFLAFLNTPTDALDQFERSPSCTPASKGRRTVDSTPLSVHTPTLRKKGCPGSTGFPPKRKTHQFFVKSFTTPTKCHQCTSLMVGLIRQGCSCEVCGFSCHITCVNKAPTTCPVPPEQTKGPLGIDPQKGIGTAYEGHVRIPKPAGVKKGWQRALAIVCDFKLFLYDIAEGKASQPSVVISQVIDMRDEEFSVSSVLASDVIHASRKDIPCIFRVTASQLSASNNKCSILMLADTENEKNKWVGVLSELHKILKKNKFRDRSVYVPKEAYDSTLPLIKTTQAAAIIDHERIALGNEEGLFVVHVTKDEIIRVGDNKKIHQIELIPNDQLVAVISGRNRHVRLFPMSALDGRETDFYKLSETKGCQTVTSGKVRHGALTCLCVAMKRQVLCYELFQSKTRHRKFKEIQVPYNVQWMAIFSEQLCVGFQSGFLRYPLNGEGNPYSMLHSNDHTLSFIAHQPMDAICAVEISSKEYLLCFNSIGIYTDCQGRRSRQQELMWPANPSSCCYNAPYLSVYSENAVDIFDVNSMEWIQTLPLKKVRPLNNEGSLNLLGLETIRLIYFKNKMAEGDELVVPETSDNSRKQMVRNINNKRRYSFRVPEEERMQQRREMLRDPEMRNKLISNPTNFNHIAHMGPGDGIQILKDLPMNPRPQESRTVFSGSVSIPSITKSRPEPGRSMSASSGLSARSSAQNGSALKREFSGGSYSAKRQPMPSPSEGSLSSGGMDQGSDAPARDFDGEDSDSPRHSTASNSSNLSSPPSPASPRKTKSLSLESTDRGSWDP

Row | SMILES | inhibition [1] | inhibition [2] | inhibition [3] | inhibition [4] | inhibition [5] | inhibition [6] | inhibition [7] | inhibition [8] | inhibition [9] | inhibition [10]
1 | CC(=O)NCc1cccc(C#Cc2cncnc2Nc2ccc(OCc3cccc(F)c3)c(Cl)c2)c1 | 0.23% | -0.33% | 0.09% | 1.09% | -4.98% | -3.7% | 0.45% | 4% | 0.26% | 0.74%
2 | NC(=O)c1sc(-n2cnc3ccc(C(F)(F)F)cc32)cc1OCc1ccccc1Br | -0.03% | 1.97% | 0.62% | 3.16% | 4.33% | 4.75% | 3.18% | 5.34% | 1.25% | 2.28%
3 | N#Cc1c(NC(=O)c2ccc(F)cc2)sc2c1CCCC2 | 0.16% | -0.05% | -0.27% | 1.57% | 1.16% | 2.08% | 0.1% | 2.25% | -0.29% | 0.86%
4 | COc1ccc(-c2oc3ncnc(N)c3c2-c2ccc(NC(=O)Nc3cc(C(F)(F)F)ccc3F)cc2)cc1 | 0.52% | 6.52% | 0.63% | 1.86% | 5.16% | 16.1% | 4.9% | 24.2% | 11.7% | 68.2%
5 | O=C(Nc1n[nH]c2cc(-c3ccc(F)cc3)ccc12)C1CC1 | 0.19% | 0.87% | 0.84% | 5.66% | 13.8% | 13.6% | 6.38% | 8.25% | 2% | 2.94%
6 | COC(=O)c1sc(-n2cnc3cc(OC)c(OC)cc32)cc1OCc1ccccc1C(F)(F)F | -0.56% | -2.93% | -0.49% | -0.87% | 3.01% | 1.81% | 0.54% | 3.06% | 2.41% | 7.02%
7 | COc1ccc2c(-c3ccnc(Nc4cccc(OC(F)(F)F)c4)n3)cnn2n1 | -0.42% | 2.27% | 0.42% | -0.61% | 4.58% | 4.54% | 2.99% | 7.19% | 3.11% | 3.7%
8 | COc1cc2c(cc1Nc1nc(Nc3ccsc3C(N)=O)c3cc[nH]c3n1)N(C(=O)CN(C)C)CCC2(C)C | 2.48% | 6.74% | 4.54% | 14.9% | 4.6% | 8.3% | 5.18% | 13.8% | 2.7% | 4.93%
9 | CCN1CCC(CC(=O)Nc2n[nH]c3nnc(-c4cccc(F)c4F)cc23)CC1 | -3.37% | 0.57% | 0.12% | 0.92% | 0.93% | -0.87% | 2.22% | 1.55% | 0.65% | 0.08%
10 | FC(F)(F)c1cccc(-c2nn3ncccc3c2-c2ccnc(Nc3ccc4c(c3)OCCO4)n2)c1 | 0.13% | 0.81% | -0.8% | 1.29% | 1.59% | 1.24% | 0.3% | 3.51% | 1.22% | -0.48%
11 | CCc1nn2ncccc2c1-c1ccnc(NC2CC2)n1 | 3.74% | 2.27% | 1.18% | 2.16% | 0.41% | 1.19% | 1.26% | 3.44% | 1.12% | 2.51%
12 | COc1cc(/C=N/Nc2ncnc3[nH]ncc23)ccc1O | 0.11% | 2.49% | 0.6% | 1.83% | 4.13% | 13.9% | 2.93% | 8.42% | 3.45% | 21.4%
13 | NS(=O)(=O)c1ccc(Nc2ncc(-c3ccccc3)o2)cc1 | -0.91% | -1.21% | 0.24% | 1.14% | 3.01% | 4.81% | 3% | 5.37% | 2.3% | 3.51%
14 | Fc1ccc(-c2nn3ncccc3c2-c2ccnc(Nc3ccc4c(c3)OCCO4)n2)cc1 | 1.99% | 20.4% | -0.17% | 1.27% | 2.73% | 2.22% | 0.67% | 3.9% | 1.73% | 2.69%
15 | COc1ccc(CNC(=O)c2ccc(-c3cc(-c4nnc(C)o4)ccc3C)cc2)cc1 | 2.98% | 6.58% | 2.16% | 2.99% | 9.25% | 9.58% | 3.89% | 4.66% | 1.64% | 2.15%
16 | CN1CCC(n2cnc(-c3ccc(F)cc3)c2-c2ccnc(N)n2)CC1 | 1.47% | 1.4% | -1.13% | 1.3% | 0.55% | 2.23% | 0.42% | 3.67% | -0.73% | 1.36%
17 | NS(=O)(=O)c1ccc(N/N=C2\C(=O)Nc3ccc4ncccc4c32)cc1 | 1.68% | 13.5% | 0.55% | 7.07% | 5.1% | 14.5% | 20.4% | 61.2% | 2.37% | 12.1%
18 | CC(C)(CO)CNC(=O)c1ccc2c(c1)/C(=N/Nc1ccc(S(N)(=O)=O)cc1)C(=O)N2 | -0.66% | -2.01% | 0.21% | 1.07% | 0.88% | 0.97% | 1.15% | 6.02% | -0.13% | 2.2%
19 | COc1ccc(-c2nn3ncccc3c2-c2ccnc(Nc3ccc4c(c3)OCCO4)n2)cc1 | -0.27% | -2.49% | 0.2% | 0% | 0.41% | -0.38% | 1.07% | -0.23% | 0.77% | -0.95%
20 | COc1cc2ncn(-c3cc(OCc4ccccc4C(F)(F)F)c(C(=O)N(C)C)s3)c2cc1OC | 0.01% | 0.75% | -1.11% | 1.24% | -0.57% | -0.4% | 0.13% | 0.89% | -0.55% | -1.48%

Row | SMILES | inhibition [1] | inhibition [2] | inhibition [3] | inhibition [4] | inhibition [5] | inhibition [6] | inhibition [7] | inhibition [8] | inhibition [9] | inhibition [10]
21 | COC(=O)Nc1nc2ccc(S(=O)(=O)c3ccc(NC(=O)Nc4cc(C(F)(F)F)ccc4F)cc3)cc2[nH]1 | 0.58% | -0.35% | 1.96% | 1.32% | 2.41% | 1.23% | 0.77% | 4.31% | 2.42% | 0.71%
22 | CCn1c(-c2nonc2N)nc2ccccc21 | 1.63% | 10.9% | 1.39% | 10.9% | 23.3% | 62.5% | 7.88% | 40.4% | 22.1% | 70.5%
23 | CNC(=O)c1cc(-c2ccc(F)cc2)cc(-c2ccc(S(=O)(=O)N3CCCC3)cc2)c1N | 1.92% | 0.6% | -1.06% | -0.2% | 9.11% | 8.3% | 1.23% | 1.99% | 0.63% | 1.47%
24 | COc1cccc(-c2c[nH]c3c(N/N=C/c4ccncc4)ncnc23)c1 | 0.71% | 6.35% | 0.92% | 5.25% | 8.98% | 9.82% | 2.85% | 4.13% | 2.85% | 8.54%
25 | Nc1nc(-c2ccc(F)cc2)c(-c2ccc3ncccc3n2)s1 | -0.11% | 3.87% | 0.89% | 0.94% | 3.54% | 3.83% | 3.18% | 4.49% | 2.53% | 2.7%
26 | COc1cc(Nc2nccc(Nc3ccc4c(C)n[nH]c4c3)n2)cc(OC)c1OC | 1.61% | -0.15% | 1.88% | 1.78% | 3.58% | 2.96% | 1.54% | 2.58% | 0.65% | 1.09%
27 | COc1ccc(-c2cc3c(N)ncnc3o2)cc1 | 1.37% | -2.67% | 1.33% | -0.07% | -2.51% | -3.04% | -0.05% | -0.35% | -0.5% | -0.54%
28 | Fc1ccc(-c2cc(-c3c[nH]nc3-c3ccccn3)ccn2)cc1 | -0.62% | 2.14% | -1.2% | -2.11% | 2.42% | 1.68% | 2.17% | 3.21% | 0.99% | 2.4%
29 | N#Cc1c(NC(=O)CN2CCOCC2)sc2c1CCCC2 | 0.22% | 2.63% | 0.43% | 0.37% | 3.16% | 3.12% | 2.5% | 2% | 2.57% | 1.13%
30 | Clc1ccc(-c2nn3ncccc3c2-c2ccnc(Nc3ccccc3)n2)cc1 | -0.06% | 0.52% | 0.76% | 1.28% | 0.64% | 2.07% | 1% | 2.91% | 0.57% | -0.24%
31 | COc1cccc(-n2ncc3c(N/N=C/c4ccc(F)cc4)ncnc32)c1 | -0.63% | 1.53% | -0.45% | 0.66% | 4.05% | 4.15% | 2.78% | 4.13% | 1.73% | 3.51%
32 | CCn1cc(-c2ccnc3[nH]ccc23)c(-c2cccc(NC(=O)Nc3ccc(OCc4ccccc4)cc3)c2)n1 | -4.2% | 4.85% | -0.78% | -0.56% | -0.53% | -2.01% | 1.02% | 0.39% | -0.04% | -0.6%
33 | COc1cc(N2CCN(C(C)C)CC2)ccc1Nc1nc(Nc2ccc(F)cc2C(N)=O)c2cc[nH]c2n1 | 9.71% | 20% | 1.18% | 16.4% | 1.85% | 6.61% | 1.8% | 7.26% | 1.81% | 5.41%
34 | COc1ccc(-c2cc(-c3c[nH]nc3-c3ccccn3)ccn2)cc1 | -0.6% | 3.02% | -0.39% | 0.6% | 4.28% | 4.22% | 3.45% | 4.77% | 2.32% | 3.73%
35 | CS(=O)(=O)CCNCc1coc(-c2ccc3ncnc(Nc4ccc(OCc5ccccc5)cc4)c3c2)c1 | 2.17% | 0.57% | 0.72% | 1.14% | 1.49% | 1.55% | 2.52% | 3.49% | 0.79% | 3.34%
36 | COc1ccc2[nH]c3c4[nH]c5ccc(OC)cc5c4c4c(c3c2c1)C(=O)NC4=O | 0.84% | 11.8% | -0.86% | 2.96% | 18.7% | 48.4% | 11.8% | 45.3% | 45.6% | 83.6%
37 | Nc1nc(-c2cccc(Cl)c2)c(-c2ccc3ncccc3n2)s1 | -0.36% | 5.58% | -0.33% | 0.87% | 9.72% | 9.28% | 2.91% | 3.45% | 1.21% | 3.77%
38 | CCCN(CCS(C)(=O)=O)Cc1ccc(-c2ccc3ncnc(Nc4ccc(OCc5cccc(F)c5)c(Cl)c4)c3c2)o1 | -1.08% | 0.54% | -0.36% | 0.64% | 7.14% | 6.79% | 1.76% | 1.8% | 1.21% | 1.92%
39 | CCN(CC)S(=O)(=O)c1ccc(OC)c(Nc2ncc(-c3ccccc3)o2)c1 | 1.92% | 0.2% | -0.21% | -0.04% | 3.03% | 6.51% | 0.54% | 1.06% | 1.32% | 0.49%
